Laboratory results as given in PubChem BioAssay (NCATS).
Several values for one entry are separate records, joined by “and”; a condition that tells them apart may be missing. Equal values may be shown once. Inconclusive results are not listed. A number with no mark means an inactive call. The call rests on the fitted dose curve; in most records, active means well fitted activation curve with a large enough effect; inconclusive means small, poorly fitted or top-dose-only effect; inactive means no such curve, though single readings can be large or run the other way.

Molecular target: Cellular tumor antigen p53 (Homo sapiens) (UniProt P04637)
Test: Primary qHTS for small molecule compounds that upregulate eGFP-tagged delta133p53alpha (in N-terminal) cells. (AID 2060322);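 further: cells pre-induced with doxycycline then dosed without doxycycline; series mostly up to about 56 µM; 0% = DMSO vehicle and 100% = reference activator; nearly all actives have a fitted effect of over 75% in size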
Conditions: NCI-H358 eGFP-delta133p53alpha fluorescence, 24 h; activation: stronger effect = higher value
Outline: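 NCI-H358 cells pre-induced 24 h with 10 ng/ml doxycycline for eGFP-delta133p53alpha, plated dox-free and exposed 24 h at 37C to titrated compounds. Fixed, Hoechst-stained; gated GFP peak intensity by laser scanning cytometry, normalized to DMSO (0%) and 57.5 uM 5-azacytidine (100%).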

Chain of Cellular tumor antigen p53 (Homo sapiens) (P04637 whole entry, looked up): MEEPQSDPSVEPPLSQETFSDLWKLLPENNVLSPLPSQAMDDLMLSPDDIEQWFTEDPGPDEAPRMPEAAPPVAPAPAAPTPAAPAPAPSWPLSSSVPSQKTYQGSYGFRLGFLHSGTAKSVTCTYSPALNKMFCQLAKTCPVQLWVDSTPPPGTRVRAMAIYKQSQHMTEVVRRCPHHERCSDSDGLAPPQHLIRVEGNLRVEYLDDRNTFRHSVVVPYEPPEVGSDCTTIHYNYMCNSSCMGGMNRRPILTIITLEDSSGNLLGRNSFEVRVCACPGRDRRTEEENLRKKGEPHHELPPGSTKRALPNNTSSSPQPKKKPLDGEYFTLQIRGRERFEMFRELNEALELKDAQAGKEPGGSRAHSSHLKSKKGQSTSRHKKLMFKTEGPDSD

| Compound | activation |
| --- | --- |
| COc1cccc2c1[C@@H]1CN(CCCCn3c(=O)[nH]c4c(sc5ncc(-c6ccccc6)nc54)c3=O)C[C@@H]1CO2 | -97.6% |
| CN1[C@@H]2CC(OC(=O)[C@H](CO)c3ccccc3)C[C@H]1[C@@H]1O[C@@H]12 (stereo not given in full) | -10.7% |
| CN(C)C(=O)Nc1ccc(Cl)c(Cl)c1 | 13.4% |
| COc1c(C)c2c(c(O)c1CC=C(C)CCC(=O)OCCN1CCOCC1)C(=O)OC2 | 13.4% |
| C/C(=C1\CCOC(=O)S1)N(C=O)Cc1cnc(C)nc1N | -5.86% |
| CCCCOC(=O)CC(CC(=O)OCCCC)(OC(C)=O)C(=O)OCCCC | -31.1% |
| COc1cc(C=CC(=O)O)ccc1O | -12.5% |
| COc1ccc2c(c1)CC[C@H]1[C@@H]2CC[C@]2(C)[C@@H](NCCCCCCN3C(=O)C=CC3=O)CC[C@H]12 | 38.4% |
| CC(=O)O[C@@H]1CC2C3CCc4cc(OC(=O)c5ccccc5)ccc4C3CCC2(C)[C@H]1OC(C)=O (stereo not given in full) | 6.21% |
| C/C=C/c1ccc(O)c(OC)c1 | -0.837% |
| CCCCN(CCCC)C(C(N)=O)c1ccc(OC)cc1 (stereo not given) | 20.9% |
| CC[C@H](NC(=O)[C@H](C)NC)C(=O)N1C[C@@H](O)C[C@H]1Cc1c(-c2[nH]c3cc(F)ccc3c2C[C@H]2C[C@H](O)CN2C(=O)[C@H](CC)NC(=O)[C@H](C)NC)[nH]c2cc(F)ccc12 | 21.3% |
| C[C@@H]1[C@H](C)CC[C@]2(C(=O)O)CC[C@]3(C)C(=CC[C@@H]4[C@@]5(C)C[C@@H](O)[C@H](O)[C@@](C)(CO)[C@H]5CC[C@]43C)[C@@H]12 | 36.3% |
| CN[C@H](CC(C)C)C(=O)N[C@H]1C(=O)N[C@@H](CC(N)=O)C(=O)N[C@@H]2C(=O)N[C@H]3C(=O)N[C@H](C(=O)N[C@H](C(=O)O)c4cc(O)cc(O)c4-c4cc3ccc4O)[C@H](O)c3ccc(c(Cl)c3)Oc3cc2cc(c3O[C@@H]2O[C@H](CO)[C@@H](O)[C@H](O)[C@@H]2O[C@H]2C[C@](C)(N)[C@H](O)[C@H](C)O2)Oc2ccc(cc2Cl)[C@H]1O | 4.73% |
| O=C(O)c1ccccc1Nc1cccc(C(F)(F)F)c1 | -19.8% |
| OCCN1C[C@H](O)[C@@H](O)[C@H](O)[C@@H]1CO | 24.9% |
| CC1CC(OC(=O)c2ccccc2O)CC(C)(C)C1 (stereo not given) | -0.565% |
| CCN(C)C(=O)Oc1cccc([C@H](C)N(C)C)c1 | 6.21% and 13.7% |
| O=C(NCC(=O)N1CCCCC1)Nc1ccc2nnsc2c1 | -6.7% |
| CC(=O)[C@@]1(O)CC[C@H]2[C@@H]3C[C@H](C)C4=CC(=O)CC[C@]4(C)[C@H]3CC[C@@]21C | -5.86% |

| Compound | activation |
| --- | --- |
| O=C(O)c1ccc(OCCCOc2ccc(C(=O)O)cc2)cc1 | -13% |
| O=C(NNC(=O)c1ccc(CNS(=O)(=O)c2ccc(F)c(Cl)c2)cc1)c1ccccc1 | 15.5% |
| O=C(O)Cc1sc(-c2ccccc2)nc1-c1ccc(Cl)cc1 | -17.6% |
| Nc1nc(F)nc2c1ncn2[C@@H]1O[C@H](COP(=O)(O)O)[C@@H](O)[C@H]1O | -4.99% |
| COc1ccc(C(=O)c2ccccc2O)c(O)c1 | 10.9% |
| CCCCC(=O)O[C@]1(C(=O)CO)CC[C@H]2[C@@H]3CCC4=CC(=O)CC[C@]4(C)[C@H]3[C@@H](O)C[C@@]21C | 29.3% |
| O=C(O)Cc1ccc(CCNS(=O)(=O)c2ccc(Cl)cc2)cc1 | -1.67% |
| CCCCCCCC/C=C\CCCCCCCCN | -16.7% |
| COc1cc(N)c(Cl)cc1C(=O)NC1CCN(Cc2ccccc2)CC1 | 17.6% |
| C[C@H]1[C@H](NC(=O)C(=NOC(C)(C)C(=O)O)c2csc(N)n2)C(=O)N1S(=O)(=O)O | -31.5% |
| C[C@@H](O[C@H]1OCCN(Cc2n[nH]c(=O)[nH]2)[C@H]1c1ccc(F)cc1)c1cc(C(F)(F)F)cc(C(F)(F)F)c1 | 7.53% |
| COc1ccnc2c1CCCCC2S(=O)c1nc2ccccc2[nH]1 (stereo not given) | 11.9% |
| CC(=O)N(CC(O)CO)c1c(I)c(C(=O)NCC(O)CO)c(I)c(C(=O)NCC(O)CO)c1I (stereo not given) | -16.7% |
| CC(COc1ccccc1)NN (stereo not given) | 6.69% |
| NC(=O)C1(N2CCCCC2)CCN(CCCN2c3ccccc3CCc3ccc(Cl)cc32)CC1 | 3.35% |
| C[C@@H]1CC[C@@]2(OC1)O[C@H]1C[C@H]3[C@@H]4CC[C@H]5C[C@@H](O)CC[C@]5(C)[C@H]4CC(=O)[C@]3(C)[C@H]1[C@@H]2C | -17.6% |
| CCCCCCCCOc1ccc(C(=O)c2ccccc2)c(O)c1 | -2.82% |
| O=C(N/N=C/c1ccccc1O)c1ccncc1 | -12.6% |
| C#C[C@]1(O)CC[C@H]2[C@@H]3CCC4=Cc5oncc5C[C@]4(C)[C@H]3CC[C@@]21C | -14.2% |
| Cc1cccc(Nc2ccncc2S(=O)(=O)NC(=O)NC(C)C)c1 | 14.1% and -1.67% |
